This is a sample that favours compounds with a hit; in the whole collection about 4.6% have one here.
HSF1 activator = increases HSF-1 driven luciferase reporter signal; NIH3T3-HGL HSF-1 luciferase reporter, MG132, 8 h; 100% = twice DMSO control signal; 1.7% of 300,000 active; activation, % at 9 µM; AID 504408;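 active = mean replicate activation of at least 50% with a set share of replicates each reaching 50%; inconclusive = only one of those two conditions met; inactive = mean below 50% and too few replicates reaching it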;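 note: 0% = median of the neutral control wells and 100% = twice that signal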
GAA850 FXN act = increases GAA850 frataxin promoter reporter activity; HEK293 lucGAA850 FXN promoter luciferase reporter, 24 h; percent of 10 µM SAHA response; 0.56% of 360,000 active; activation, % at 6 µM;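 active = activation above the average of all compounds screened plus 3 SD, cutoff fixed separately per campaign, cut at about 7.5% in these data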;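 note: 0% = DMSO wells and 100% = 10 µM SAHA wells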
AHR act = activators of human aryl hydrocarbon receptor; activation, % at 5 µM; AHR-responsive luciferase reporter cells, luminescence; 2.5% of 320,000 active; AID 2796; P35869; in the data active = activation above about 47%;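 note: 0% = vehicle wells and 100% = reference agonist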
Target sequence (P35869 whole entry, looked up): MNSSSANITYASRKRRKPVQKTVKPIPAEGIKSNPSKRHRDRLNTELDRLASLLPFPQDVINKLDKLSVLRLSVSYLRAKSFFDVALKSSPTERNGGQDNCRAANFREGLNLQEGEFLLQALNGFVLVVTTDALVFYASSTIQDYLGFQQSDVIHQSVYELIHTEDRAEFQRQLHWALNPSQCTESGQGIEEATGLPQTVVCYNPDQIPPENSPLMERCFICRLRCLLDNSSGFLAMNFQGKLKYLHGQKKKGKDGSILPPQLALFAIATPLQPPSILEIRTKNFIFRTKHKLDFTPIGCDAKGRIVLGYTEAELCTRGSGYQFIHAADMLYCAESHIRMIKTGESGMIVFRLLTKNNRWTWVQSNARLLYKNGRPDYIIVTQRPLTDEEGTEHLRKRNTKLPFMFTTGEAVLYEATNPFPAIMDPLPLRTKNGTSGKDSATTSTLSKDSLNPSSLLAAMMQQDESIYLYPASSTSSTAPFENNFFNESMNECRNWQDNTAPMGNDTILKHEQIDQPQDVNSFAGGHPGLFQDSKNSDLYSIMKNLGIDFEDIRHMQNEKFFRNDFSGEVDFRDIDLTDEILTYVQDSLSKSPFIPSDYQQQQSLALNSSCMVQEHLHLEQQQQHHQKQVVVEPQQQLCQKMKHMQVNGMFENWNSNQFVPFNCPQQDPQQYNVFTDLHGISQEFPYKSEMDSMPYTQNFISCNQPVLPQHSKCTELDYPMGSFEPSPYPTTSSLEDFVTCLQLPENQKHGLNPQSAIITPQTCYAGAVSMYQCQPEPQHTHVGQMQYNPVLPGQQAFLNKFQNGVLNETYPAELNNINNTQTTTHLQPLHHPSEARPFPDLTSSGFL
HSF1 inhib = HSF1 inhibition | NIH3T3-HGL HSE-luciferase, MG132-induced, luminescence 8 h; hits give low values | activity change, negative = inhibition, % at 7.5 µM (by protocol) | 0.77% of 300,000 active;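 active = more than half of replicate wells show activity change below -50%, luminescence cut by over half; inconclusive = some wells, but at most half, below -50%; inactive = no replicate well below -50%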;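 note: luciferase reports HSF-1 transcriptional activity via heat shock element; 0% = median of DMSO wells and -100% = zero luminescence signal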
Active calls of the source: *; ? = inconclusive; . = no result shown.

SMILES | HSF1 activator | GAA850 FXN act | AHR act | HSF1 inhib
O=C(Nc1ccc(Cl)c(Cl)c1)Nc1ccccc1O | 92.4* | 3.4 | 27.1 | 46.8
CN(C)c1ccc(CC(=O)c2nc3ccccc3s2)cc1 | 55.7* | -4.0 | 20.0 | 28.0
C/C(=N\NC(=S)NC(C)C)c1ccc2c(c1)OCCO2 | 17.5 | 1.8 | 11.1 | -5.5
Cc1cccc(Cl)c1OCCCCn1ccnc1 | -5.6 | 1.4 | 57.1* | -7.3
O=C(CSc1nncc2ccccc12)Nc1ccccc1 | 17.2 | 0.7 | 0.9 | 4.8
O=C(N/N=C/c1ccc2c(c1)OCO2)c1cc(-c2ccco2)nc2ccccc12 | . | -3.5 | . | .
Cc1nn(-c2ccccc2)c(N)c1C(c1ccccc1)c1c(C)nn(-c2ccccc2)c1N | 78.8* | -3.2 | 5.6 | 63.3
N#Cc1c(N)n(C2OC(CO)C(O)C2O)c2ncnc(N)c12 (stereo unspecified) | 78.4* | -13.8 | . | 78.4*
CCCC(NC(=O)COc1cc2c(c3oc(=O)cc(C)c13)CCC(C)(C)O2)C(=O)O (stereo unspecified) | -62.9 | 0.7 | 0.2 | -55.0*
COc1cc(/C=N/NC2=NCCCCC2)ccc1O | -3.6 | -0.4 | 3.8 | 2.6
NS(=O)(=O)c1ccc(NC(=O)COC(=O)C2(c3ccccc3F)CCCC2)cc1 | -66.3 | -1.7 | 2.5 | -57.2*
O=S(=O)(Nc1cccc(CO)c1)c1cccs1 | -9.5 | 0.6 | -0.3 | -1.6
CCOC(=O)c1sc2nc(-c3cccnc3)ccc2c1N | 74.6* | 7.0 | 0.0 | 35.7
CCOC(=O)Cc1csc(SCC(=O)Nc2cccc(Cl)c2)n1 | 58.3* | 2.5 | -1.5 | 19.3
CCN(CC)c1ccc(/C=N/NC(=O)c2ccc3c(c2)OCCO3)cc1 | -59.1 | 3.0 | . | -52.5*
Cc1cccnc1C1=NOC(Cc2ccccc2)C(=O)N1Cc1ccccc1F (stereo unspecified) | . | 0.0 | . | .
O=C(Nc1ccc(N2CCN(C(=O)c3ccco3)CC2)c(Cl)c1)c1cc2ccccc2o1 | -73.0 | -14.7 | -4.1 | -73.6*
CCCN1C(=O)c2cccc3c(N4CCCCC4)ccc(c23)C1=O | 11.2 | -0.4 | -0.5 | 4.0
CCN(CC)C(=O)C1=C(C)N(Cc2ccccc2)C(=O)C(CC(=O)NCCCCc2ccccc2)C1 (stereo unspecified) | . | -5.5 | . | .
O=C(NNc1c2ccccc2nc2ccccc12)c1ccc(O)cc1 | -8.3 | 4.4 | 20.2 | 0.1
Clc1ccc(-c2cnc3ccccc3n2)cc1 | 34.4 | 5.2 | 52.5* | 19.4
CC1CCCC/C1=N\Nc1ccc(S(N)(=O)=O)cc1[N+](=O)[O-] (stereo unspecified) | 67.9* | 1.1 | 0.0 | 43.8
O=C(O)c1ccc(-c2noc(-c3ccccc3Cl)n2)cc1 | 33.2 | 2.8 | -3.1 | 17.7
Cc1ccc(N2CCN(C(=O)Nc3cccc([N+](=O)[O-])c3)CC2C)cc1 (stereo unspecified) | 14.7 | -2.1 | 0.5 | 3.8
CCNC(=S)NN=C1c2ccccc2-c2ccccc21 | 1.9 | 2.5 | 45.1 | 3.1
SMILES | HSF1 activator | GAA850 FXN act | AHR act | HSF1 inhib
CCc1nc2c(OCc3c(C)noc3C)cccn2c1N(C)C(=O)C(C)C | . | -1.9 | . | .
c1ccc(-c2cccs2)nc1 | 7.8 | 1.5 | -1.6 | -4.4
O=C(COc1ccccc1)Nc1ccc(S(=O)(=O)Nc2ncccn2)cc1 | -5.8 | 3.6 | 5.0 | -6.6
O=c1[nH]c(/C=C2\C=Nc3ccccc32)c(O)n1Cc1ccccc1F | 28.5 | -1.4 | 16.4 | 20.2
Fc1ccccc1-c1nc(-c2ccc(Cl)cc2)no1 | 30.0 | 5.8 | 85.4* | 15.0
O=C(O)C(=O)/C(=C\c1cccc(Cl)c1)c1ccc2ccccc2n1 | 59.6* | 6.5 | 31.7 | 17.3
COc1ccc(O)c(C(=O)c2cnn(C(=O)c3cccc(S(=O)(=O)N4CCOCC4)c3)c2)c1 | 1.8 | 3.0 | 2.0 | -2.0
COC(=O)C1CN(C(=O)COc2cc(C)c(Cl)c(C)c2)c2ccccc2O1 (stereo unspecified) | 5.0 | -0.1 | 16.8 | 12.7
CC(=O)N1c2ccccc2Oc2cc3ccccc3cc21 | 18.0 | 4.9 | 65.3* | 15.0
Clc1ccccc1OCCCCn1ccnc1 | 9.4 | 5.0 | 73.9* | 5.8
CC(CC(=O)Nc1cccc(F)c1)S(=O)(=O)c1ccc2c(c1)NC(=O)CO2 (stereo unspecified) | 0.9 | -1.1 | 1.4 | 2.5
c1ccc(C2c3[nH]c4ccccc4c3CCN2Cc2cccn2-c2ccccn2)nc1 (stereo unspecified) | -19.5 | -0.7 | 15.0 | -3.8
COCCCNC(=O)c1ccc2c3c(onc13)-c1ccccc1C2=O | 139.4* | 1.6 | 14.6 | 100.5
COCC1CCCCN1C(=O)c1cc(COc2ccc3ncccc3c2)on1 (stereo unspecified) | -78.9 | -5.0 | -5.5 | -71.7*
Clc1cc(Cl)c2nc(N3CCCCC3)sc2c1 | 38.1 | 4.9 | 25.4 | 13.1
CCn1c(SCC(=O)NCCc2ccc(Cl)cc2)nnc1-c1cccs1 | 25.5 | 0.0 | 0.3 | 7.1
CCn1c(=O)c([N+](=O)[O-])c(NCCN(C)C)c2ccccc21 | -1.1 | -1.1 | 4.0 | -0.2
Cc1cccc(C)c1OCc1cc(C(=O)N2CCN(c3ccccn3)CC2)no1 | -8.5 | 3.4 | 5.6 | -0.3
Cc1cccc(N(CC(=O)N2CCN(C)CC2)S(=O)(=O)c2ccccc2)c1 | 4.7 | 2.1 | 1.3 | -5.5
COc1ccccc1CCC(=O)Nc1ccc2c(c1)CN(Cc1ccc(CO)o1)CC2 | 17.9 | -1.0 | 10.1 | 1.4
COc1cccc(-c2nc(N3CCN(c4ccccc4)CC3)c3ccccc3n2)c1O | 65.8* | 1.4 | 6.6 | 35.2
COc1ccccc1C(O)(C(=O)NNc1ccccc1C)c1ccccc1OC | -0.2 | 2.5 | 1.1 | 2.3
CC(=O)Nc1cc2nn(-c3ccccc3)nc2cc1C | 39.0 | 3.9 | 55.4* | 17.6
O=C(O)c1ccc(N/N=C/c2ccc(-c3cc(Cl)ccc3Cl)o2)cc1 | 3.2 | 4.5 | 19.5 | -11.6
COc1cccc(C2CC(c3ccc(C)cc3)n3ncnc3N2)c1 (stereo unspecified) | 8.6 | 2.7 | -0.9 | -4.1
SMILES | HSF1 activator | GAA850 FXN act | AHR act | HSF1 inhib
O=C(OCC(=O)N1CCc2ccccc21)c1ccccc1 | 67.5* | 4.1 | -3.7 | 33.6
O=C(NCCc1nc2ccccc2[nH]1)/C(=C/c1ccc(F)cc1)NC(=O)c1ccco1 | 63.9* | -1.9 | -0.4 | 21.8
CCOC(=O)/C(C#N)=C/c1cn(CCC(=O)O)nc1-c1cccc(Cl)c1 | 13.9 | 0.5 | 1.3 | -1.1
Cc1cc(C)c2nc(C(F)(F)F)nc(N3CC(C)OC(C)C3)c2c1 (stereo unspecified) | -1.0 | -0.6 | -1.2 | 1.7
COc1ccc(NC(=S)NNC(=O)OC(C)(C)C)cc1OC | -7.7 | 0.1 | 0.6 | -3.7
O=C1C=CC(=O)N1c1ccc(Sc2ccc([N+](=O)[O-])cc2)cc1 | 81.9* | . | -0.6 | 41.5
Cc1ccc2c(c1)c1c3n2CCN(C=O)C3CCC1 (stereo unspecified) | -23.8 | 0.9 | 53.5* | -3.4
CCn1c2ccccc2c2cc(NC(=O)c3cc(OC)cc(OC)c3)ccc21 | -31.4 | -1.0 | 44.8 | -20.0
CCc1ccccc1NCC(=O)Nc1ccc(Cl)c(C(F)(F)F)c1 | 57.7* | -0.6 | 1.1 | 26.2
CN1CCN(NC(=O)c2cc([N+](=O)[O-])cc([N+](=O)[O-])c2)CC1 | 18.7 | 0.4 | 0.5 | 0.9

Screens deposited in PubChem BioAssay by several laboratories.
